LYPLA1 counter: counter-screen for PME1 inhibitors: inhibitors of human LYPLA1. recombinant LYPLA1, FP-Rh probe fluorescence polarization. inhibition, % at 5.9 µM. 0.16% of 320,000 active;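 active = inhibition above the mean of all tested compounds plus 3 SD, set per campaign, cut at about 14% in these data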;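 note: inhibitors block serine hydrolase probe labeling of LYPLA1 so polarization falls; 0% = enzyme with DMSO and 100% = wells lacking LYPLA1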
GSTO1 inh: GSTO1 inhibition, counter-screen for RBBP9 inhibitors; P78417; recombinant GSTO1, activity-based probe fluorescence polarization; inhibition, % at 5.96 µM; 1.1% of 300,000 active;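 active = inhibition above the campaign mean inhibition plus 3 SD, cut at about 35% in these data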;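 note: 0% = GSTO1-1 with DMSO and 100% = wells lacking GSTO1-1 enzyme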
Target sequence (P78417 whole entry, looked up): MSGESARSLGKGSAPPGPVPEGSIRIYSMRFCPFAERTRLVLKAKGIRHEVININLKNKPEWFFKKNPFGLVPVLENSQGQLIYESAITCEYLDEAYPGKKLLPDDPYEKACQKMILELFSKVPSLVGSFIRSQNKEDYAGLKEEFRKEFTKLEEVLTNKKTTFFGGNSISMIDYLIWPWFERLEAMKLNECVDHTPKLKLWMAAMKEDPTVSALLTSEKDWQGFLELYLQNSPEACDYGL
Fam108B inh: Fam108B inhibition, counter-screen for RBBP9 inhibitors; recombinant Fam108B, FP-Rh probe fluorescence polarization; inhibition, % at 9.51 µM; 0.33% of 300,000 active;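 active = inhibition above the screen mean inhibition plus 3 SD, computed separately per campaign, cut at about 18% in these data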;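 note: inhibitors lower polarization as less probe binds the enzyme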
LYPLA2 inh: LYPLA2 (human) inhibition in PME1 counter-screen; recombinant LYPLA2, FP-Rh probe fluorescence polarization; inhibition, % at 5.9 µM; 0.38% of 320,000 active; O95372; AID 2177;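 active = inhibition above the screen-wide mean plus 3 SD, limit set per campaign, cut at about 26% in these data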;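 note: 0% = LYPLA2 with DMSO and 100% = wells lacking LYPLA2 enzyme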
Target sequence (O95372 whole entry, looked up): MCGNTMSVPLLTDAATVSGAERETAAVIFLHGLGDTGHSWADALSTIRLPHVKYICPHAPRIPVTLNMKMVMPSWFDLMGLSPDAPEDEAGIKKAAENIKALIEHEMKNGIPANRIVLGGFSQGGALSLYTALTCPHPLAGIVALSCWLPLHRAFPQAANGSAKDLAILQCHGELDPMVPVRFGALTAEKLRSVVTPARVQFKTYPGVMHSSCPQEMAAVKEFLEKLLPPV
PME-1 primary: blocks human protein phosphatase methylesterase 1; Q9Y570; recombinant PME-1, FP-Rh probe fluorescence polarization; inhibition, % at 5.9 µM; 0.53% of 320,000 active; AID 2130;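 active = inhibition above the campaign mean of all compounds plus 3 SD, cut at about 26% in these data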;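 note: competitive labeling of PME-1 active site by serine hydrolase directed probe; 0% = PME-1 with DMSO and 100% = wells lacking PME-1 enzyme; inhibitors block probe labeling so polarization falls and inhibition rises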
PAD4 FP inh: PAD4 (human) enzyme inhibition; Q9UM07; recombinant PAD4, RCA probe fluorescence polarization; inhibition, % at 6.36 µM; 0.41% of 330,000 active; AID 485272;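 active = percent inhibition above a cutoff equal to the mean of all tested compounds plus 3 SD, cut at about 15% in these data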;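 note: 0% = PAD4 with RCA probe and DMSO and 100% = probe without PAD4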
Active calls of the source: *; . = no result shown. A selection: hits, their analogues and other compounds. The true share with any hit is near 1.8%.

SMILES	LYPLA1 counter	GSTO1 inh	Fam108B inh	LYPLA2 inh	PME-1 primary	PAD4 FP inh
O=C(NNC(=O)c1ccc(O)cc1O)c1ccc(-c2ccccc2)cc1	-1	8	3	1	-2	6
O=C(O)[C@H](Cc1ccccc1)Nc1ccc([N+](=O)[O-])cn1	-3	2	3	0	0	-11
O=C(Nc1ccc([N+](=O)[O-])cc1)Nc1nc(-c2ccc(Cl)s2)cs1	-24	-9	11	-15	44*	-13
CCCOc1ccc(C2NC(=S)NC(c3ccccc3)=C2C(=O)Nc2ccc(C)cc2)cc1OC (stereo not given)	-4	0	0	-1	-5	-4
O=C(OCn1ncc(Br)c(Br)c1=O)c1ccc(F)cc1	-3	36*	-11	-9	-4	26*
Cc1cc2n(n1)SC(Nc1ccc(F)c(Cl)c1)N2 (stereo not given)	-2	4	-1	0	13	3
O=C1NC(=O)[C@@H]2C3c4ccccc4C=CN3[C@H](C(=O)c3cccs3)[C@H]12 (stereo not given in full)	8	35*	16	13	9	8
COc1ccc(Nc2nc(NN)nc(C)c2[N+](=O)[O-])cc1	-5	-4	9	6	29*	-5
CCOC(=O)c1sc(N)c(C(=O)Nc2ccccc2OC)c1C	0	8	3	3	29*	2
COc1cc(/C=C(\C#N)C(=O)c2ccc(O)c(O)c2)cc(I)c1O	-7	45*	-3	-12	-24	-32
Oc1ccc(/C=N/Nc2cc(N3CCOCC3)nc(N3CCOCC3)n2)cc1O	-1	54*	6	-9	-6	-1
O=C1C(=Cc2ccc(Br)o2)C(=O)c2ccccc21	-7	33	55*	2	-7	1
C/C(=N\NC(=O)c1ccccc1O)c1cccc(NC(=O)c2ccccc2)c1	-3	5	-6	0	-7	-5
CCSc1nnc(NC(=O)CSc2nc(CC)nc3c2c(=O)n(C)c(=O)n3C)s1	2	36*	6	3	2	0
COc1cccc(Cn2nnc3c(=O)[nH]c(C4CCCN(C(=O)c5ccccc5Cl)C4)nc32)c1 (stereo not given)	2	4	-5	-1	58*	-3
Nc1ccc(Br)c2c1C(=O)c1ccccc1C2=O	4	10	1	3	26*	4
O=C(CN1CCN(c2ccc(O)cc2)CC1)Nc1cc(S(=O)(=O)N2CCCC2)ccc1Cl	2	20	3	3	37*	0
Oc1[nH]c2ccccc2c1N=Nc1ncnc2c1oc1ccccc12	0	1	4	-3	30*	-1
COC(=O)c1cccc(C#CC(NP(=O)(c2ccccc2)c2ccccc2)c2ccccc2)c1 (stereo not given)	-7	5	-1	-5	31*	-1
CN(C)c1ccc2nc3ccc(=[N+](C)C)cc-3sc2c1	-1	36*	-3	-5	4	-3
Cc1ccc(NC2=C/C(=N/S(=O)(=O)c3cccs3)c3ccccc3C2=O)cc1C	-2	30	5	0	4	-17
CCOc1ccccc1/C=N/NC(=O)c1cccc(S(=O)(=O)N(CC)CC)c1	-3	4	-2	-1	3	1
CC(C)N(C(=O)[C@H]1CC(CC(=O)NCc2cccc(C(F)(F)F)c2)C(=O)N2CCc3c([nH]c4ccccc34)[C@]12C)C(C)C (stereo not given in full)	.	.	.	.	.	7
[O-][n+]1cccc2c(Br)cc(Br)c(O)c21	-3	46*	10	-2	5	1
Cc1ccc(S(=O)(=O)c2nnn3c2nc(N2CCOCC2)c2ccccc23)c(C)c1	-2	6	2	3	27*	0
SMILES	LYPLA1 counter	GSTO1 inh	Fam108B inh	LYPLA2 inh	PME-1 primary	PAD4 FP inh
COC(=O)/C(=C(O)\C=C\c1ccccc1[N+](=O)[O-])c1nc2ccccc2[nH]1	-9	4	5	-10	29*	-1
Cc1cccc(C(=O)OCC(=O)N2CC(=O)Nc3ccccc32)c1C	.	.	.	.	.	-1
CCN(CC)c1ccc(C(=O)Nn2cnc3ccccc3c2=O)cc1	-1	-3	0	1	0	1
CCCCC1=CC2=CC(=O)C(C)(OC(=O)c3cnc4ccccc4n3)C(=O)C2=CO1 (stereo not given)	23*	29	19*	25	31*	31*
O=C(N=Nc1c(O)n(Cc2ccccc2)c2ccccc12)c1cc2ccccc2cc1O	-4	-2	1	0	51*	-2
NS(=O)(=O)c1ccc(N=Nc2c[nH]c(=O)c(O)c2)cc1	-4	64*	4	-9	-66	3
O=C(COc1cccc(NC(=O)c2cccc([N+](=O)[O-])c2)c1)c1ccc(F)cc1	3	-21	14	9	10	1
CCOC(=O)CCN(Cc1cccs1)S(=O)(=O)c1ccc(F)cc1	1	38*	6	5	3	-1
O=C(NNC(=O)c1cc2cc(Br)ccc2oc1=O)c1ccc(O)cc1O	-4	8	1	-4	34*	3
COc1ccc(NC(=O)Nc2ccc(F)cc2)c(C)c1	-3	20	-2	5	-6	-11
COc1ccc(NS(=O)(=O)c2ccc(-n3nnc4ccccc43)c([N+](=O)[O-])c2)cc1	-3	-9	1	0	7	-6
CCCCCOC(=O)NC1CCS(=O)(=O)C1 (stereo not given)	-3	-8	3	-5	-5	-3
CN(C1=C(NC(=O)c2ccc(Cl)cc2)C(=O)c2ccccc2C1=O)c1ccccc1	-5	43*	8	4	5	-1
COc1ccccc1C1N(c2ccc(F)cc2)C(=O)C2CCCN21 (stereo not given)	4	6	-2	6	-3	0
O=C(OCc1ccccc1)Oc1cncc(C(=O)O)c1	1	35*	-5	4	1	-1
O=C(COC(=O)c1ccccc1Br)Nc1cc(S(=O)(=O)N2CCOCC2)ccc1N1CCCC1	4	4	4	6	54*	-2
Oc1oc(-c2cccc3ccccc23)nc1/C=N/c1nccs1	-7	-5	-3	-4	-6	-1
CCn1c2ccccc2c2cc(NC(=O)c3ccc(C)c([N+](=O)[O-])c3)ccc21	-9	-40	-3	-10	37*	-2
Cn1c(=O)oc2cc(S(=O)(=O)NCCC(=O)NC3CCCC3)ccc21	-2	4	1	0	3	2
CN(CC(=O)Nc1ccccc1Br)C(=O)Cn1[nH]c(=O)c2ccccc2c1=O	0	.	.	0	-3	2
Cc1cc(C(=O)CSc2nnnn2C)c(C)n1Cc1ccco1	3	3	-3	8	0	-3
